# PubChem BioAssay (Tox21)
# Inconclusive results are not listed. Unmarked numbers belong to inactive results. The source made the active and inactive calls. Calls follow the shape of the dose curve; as a rule, active = well fitted curve in the direction sought with a large enough effect in the repeat runs; inconclusive = weak or mixed curves; inactive = no such curve, though single readings can be large; an effect the other way counts as inactive or inconclusive.
# Biological target: Cytochrome P450 2C19 (Homo sapiens) (UniProt P33261)
# Sequence (P33261 whole entry, looked up): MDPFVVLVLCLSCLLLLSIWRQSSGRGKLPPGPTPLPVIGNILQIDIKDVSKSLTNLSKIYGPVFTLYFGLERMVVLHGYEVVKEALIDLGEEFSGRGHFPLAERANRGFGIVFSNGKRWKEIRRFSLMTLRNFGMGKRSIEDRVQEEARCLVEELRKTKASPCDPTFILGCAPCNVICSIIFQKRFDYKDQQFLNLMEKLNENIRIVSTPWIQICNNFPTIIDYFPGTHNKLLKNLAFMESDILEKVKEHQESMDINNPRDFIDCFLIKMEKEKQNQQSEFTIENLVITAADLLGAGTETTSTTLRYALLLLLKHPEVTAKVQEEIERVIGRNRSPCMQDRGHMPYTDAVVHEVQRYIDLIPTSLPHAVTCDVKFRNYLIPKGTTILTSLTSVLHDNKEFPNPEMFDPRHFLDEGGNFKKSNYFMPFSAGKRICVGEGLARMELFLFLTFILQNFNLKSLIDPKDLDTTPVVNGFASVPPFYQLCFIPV
# Test: Cytochrome P450 Family 2 Subfamily C Member 19 (CYP2C19) small molecule antagonists: luciferase reporter qHTS assay (AID 1671197); also: nearly all actives have a fitted effect of over 65% in size; also: potency is read from the fitted curve at half-maximal effect
# Conditions: P450-Glo CYP2C19 enzyme, luciferin luminescence, 1 h; series mostly up to 115 µM; activity change, negative = inhibition: at the top concentration
# How it was run: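 First, compounds are pinned into enzyme-substrate mix and held 10 min at room temperature. Second, NADPH regeneration solution is added and plates incubate 1 h at 37C. Third, detection reagent is added and luminescence read after 20 min.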
# % is scaled to controls: 0 for no effect and ±100 for the full control effect.
Compound,"activity change, negative = inhibition",Potency
CCCCCCCCS(=O)(=O)O,-10.1%,–
C/C=C(\C)C(=O)OC/C=C(\C)CCC=C(C)C,-16.6%,–
CC(C)=CCC/C(C)=C\C#N,–,39.9 µM (active)
CC[N+](C)(CC)CC,-2.36%,–
O=C(O)Cc1c(Cl)ccc(Cl)c1Cl,–,15.9 µM (active)
O=C(O)COc1ccc2ccccc2c1,-26.3%,–
C=CCN(CC=C)CC=C,-9.27%,–
C=CCON/C(CCC)=C1\C(=O)CC(C)(C)C(C(=O)OC)=C1O,–,78.7 µM (active)
CC(C)(C)C(=O)CCc1ccc(Cl)cc1,–,7.1 µM (active)
COC(=O)c1c(C)cc(O)c(C)c1O,–,7.96 µM (active)
CCCCN(CCCC)CCCCCCN(CCCC)CCCC,11%,–
CCCCCC(=O)CC,8%,–

# Biological target: Cytochrome P450 2C9 (Homo sapiens) (UniProt P11712)
# Sequence (P11712 whole entry, looked up): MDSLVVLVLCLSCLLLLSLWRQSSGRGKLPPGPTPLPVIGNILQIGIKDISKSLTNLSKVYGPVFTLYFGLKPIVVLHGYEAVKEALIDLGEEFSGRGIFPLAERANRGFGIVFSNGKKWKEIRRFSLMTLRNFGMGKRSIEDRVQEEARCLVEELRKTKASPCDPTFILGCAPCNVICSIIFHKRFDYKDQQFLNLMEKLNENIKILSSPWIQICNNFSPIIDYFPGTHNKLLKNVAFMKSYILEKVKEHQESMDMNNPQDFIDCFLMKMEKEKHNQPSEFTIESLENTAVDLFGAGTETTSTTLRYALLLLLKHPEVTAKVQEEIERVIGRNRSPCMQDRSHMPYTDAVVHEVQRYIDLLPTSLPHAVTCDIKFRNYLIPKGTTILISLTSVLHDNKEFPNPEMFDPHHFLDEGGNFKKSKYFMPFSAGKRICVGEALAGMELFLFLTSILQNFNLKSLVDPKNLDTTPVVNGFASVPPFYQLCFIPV
# Test: Cytochrome P450 Family 2 Subfamily C Member 9 (CYP2C9) small molecule antagonists: luciferase reporter qHTS assay (AID 1671198); also: nearly all actives have a fitted effect of over 50% in size; also: potency is read from the fitted curve at half-maximal effect
# Conditions: P450-Glo CYP2C9 enzyme assay, luciferin luminescence; series mostly up to 115 µM; activity change, negative = inhibition: at the top concentration
# How it was run: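 P450-Glo proluciferin substrate with CYP2C9 enzyme; 10 min RT preincubation, then NADPH regeneration 1 h at 37C; luciferin detection reagent 20 min RT, luminescence in relative luminescence units.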
Compound,"activity change, negative = inhibition",Potency
Cc1ccc(Br)cc1,-9.53%,–
Cc1ccc(OC(=O)CC(C)C)cc1,-9.12%,–
C[Si](C)(C)O[Si](O)(O)O,5.84%,–
CC(=O)Oc1ccc(C(C)=O)cc1,6.69%,–
CC/C=C/CCCCCCCCCCOC(C)=O,-15.5%,–
CC(C)(C)C(=O)CC(=O)C(C)(C)C,-8.3%,–
CCC(C)SSC(C)CC (configuration not stated),-0.755%,–
COC(=O)c1ccc(NC(C)=O)cc1OC,1.23% [at 53 µM],–
CCN1CCN(C(=O)N[C@@H](C(=O)N[C@@H]2C(=O)N3[C@@H]2SC(C)(C)[C@H]3C(=O)O)c2ccccc2)C(=O)C1=O,-8.1% [at 53 µM],–
NNC(=O)OCc1ccccc1,–,56.4 µM (active)
CC(C)=CCC/C(C)=C\C#N,-17.4%,–
CC[N+](C)(CC)CC,-7.51%,–
C=CCON/C(CCC)=C1\C(=O)CC(C)(C)C(C(=O)OC)=C1O,–,35.2 µM (active)
O=C1Nc2ccccc2C1=O,16%,–

# Biological target: Cytochrome P450 1A2 (Homo sapiens) (UniProt P05177)
# Sequence (P05177 whole entry, looked up): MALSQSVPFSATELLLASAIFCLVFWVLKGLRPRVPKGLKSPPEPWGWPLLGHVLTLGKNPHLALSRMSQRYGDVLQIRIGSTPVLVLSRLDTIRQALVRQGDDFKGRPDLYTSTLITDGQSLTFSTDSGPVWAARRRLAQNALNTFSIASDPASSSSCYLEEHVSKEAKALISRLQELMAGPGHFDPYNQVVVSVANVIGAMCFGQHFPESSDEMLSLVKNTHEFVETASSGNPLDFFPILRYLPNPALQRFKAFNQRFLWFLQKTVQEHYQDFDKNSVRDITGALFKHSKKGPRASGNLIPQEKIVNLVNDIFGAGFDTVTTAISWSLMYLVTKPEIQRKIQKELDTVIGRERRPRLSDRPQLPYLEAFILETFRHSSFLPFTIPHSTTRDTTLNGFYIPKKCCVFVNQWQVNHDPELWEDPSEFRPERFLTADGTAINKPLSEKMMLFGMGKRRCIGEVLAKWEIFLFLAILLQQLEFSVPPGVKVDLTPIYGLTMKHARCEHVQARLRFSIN
# Test: Cytochrome P450 Family 1 Subfamily A Member 2 (CYP1A2) small molecule antagonists: luciferase reporter qHTS assay (AID 1671199); also: nearly all actives have a fitted effect of over 50% in size; also: potency is read from the fitted curve at half-maximal effect
# Conditions: P450-Glo CYP1A2 enzyme, luciferin luminescence, 1 h; series mostly up to 115 µM; activity change, negative = inhibition: at the top concentration
# How it was run: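 Quantitative high-throughput format using the P450-Glo CYP1A2 system. Reaction initiated by NADPH regeneration solution, 1 h at room temperature, then stopped with detection reagent; luminescence measured 20 min later.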
Compound,Potency,"activity change, negative = inhibition"
Clc1ccc2c(c1)Nc1ccccc1S2,0.347 µM (active),–
CCCCN1C(=O)c2ccccc2C1=O,2.61 µM (active),–
Cc1ccc(Br)cc1,–,-8.17%
CC(C)(C)OC(=O)c1ccccc1C(=O)O,–,-24.8%
CC(C)(C)c1ccc(N)cc1,–,-10.6%
C[Si](C)(C)O[Si](O)(O)O,–,-18.2%
CCCCNCC,19.3 µM (active),–
CC(=O)Oc1ccc(C(C)=O)cc1,33 µM (active),–
COc1cc(C(=O)NC2CCCNC2)cc(OC)c1OC (configuration not stated),15.5 µM (active),–
CCC(C)(C)C,37.7 µM (active),–
COC(=O)c1ccc(NC(C)=O)cc1OC,11.5 µM (active),–
CCN(CC)CC,–,-12.3%
N=C(N)N,–,-14.4% [at 53 µM]
O=Cc1ccccc1S(=O)(=O)O,–,-27.2%
NNC(=O)OCc1ccccc1,15.9 µM (active),–
O=C(O)Cc1c(Cl)ccc(Cl)c1Cl,25.2 µM (active),–
O=C(O)COc1ccc2ccccc2c1,–,-17.5%
C=CCN(CC=C)CC=C,–,-18.7%
COC(=O)c1c(C)cc(O)c(C)c1O,0.252 µM (active),–
CCCCN(CCCC)CCCCCCN(CCCC)CCCC,–,-30.6%
O=C1Nc2ccccc2C1=O,39.6 µM (active),–
CCCCCC(=O)CC,–,-11%

# Biological target: Voltage-gated inwardly rectifying potassium channel KCNH2 (Homo sapiens) (UniProt Q12809)
# Sequence (Q12809 whole entry, looked up): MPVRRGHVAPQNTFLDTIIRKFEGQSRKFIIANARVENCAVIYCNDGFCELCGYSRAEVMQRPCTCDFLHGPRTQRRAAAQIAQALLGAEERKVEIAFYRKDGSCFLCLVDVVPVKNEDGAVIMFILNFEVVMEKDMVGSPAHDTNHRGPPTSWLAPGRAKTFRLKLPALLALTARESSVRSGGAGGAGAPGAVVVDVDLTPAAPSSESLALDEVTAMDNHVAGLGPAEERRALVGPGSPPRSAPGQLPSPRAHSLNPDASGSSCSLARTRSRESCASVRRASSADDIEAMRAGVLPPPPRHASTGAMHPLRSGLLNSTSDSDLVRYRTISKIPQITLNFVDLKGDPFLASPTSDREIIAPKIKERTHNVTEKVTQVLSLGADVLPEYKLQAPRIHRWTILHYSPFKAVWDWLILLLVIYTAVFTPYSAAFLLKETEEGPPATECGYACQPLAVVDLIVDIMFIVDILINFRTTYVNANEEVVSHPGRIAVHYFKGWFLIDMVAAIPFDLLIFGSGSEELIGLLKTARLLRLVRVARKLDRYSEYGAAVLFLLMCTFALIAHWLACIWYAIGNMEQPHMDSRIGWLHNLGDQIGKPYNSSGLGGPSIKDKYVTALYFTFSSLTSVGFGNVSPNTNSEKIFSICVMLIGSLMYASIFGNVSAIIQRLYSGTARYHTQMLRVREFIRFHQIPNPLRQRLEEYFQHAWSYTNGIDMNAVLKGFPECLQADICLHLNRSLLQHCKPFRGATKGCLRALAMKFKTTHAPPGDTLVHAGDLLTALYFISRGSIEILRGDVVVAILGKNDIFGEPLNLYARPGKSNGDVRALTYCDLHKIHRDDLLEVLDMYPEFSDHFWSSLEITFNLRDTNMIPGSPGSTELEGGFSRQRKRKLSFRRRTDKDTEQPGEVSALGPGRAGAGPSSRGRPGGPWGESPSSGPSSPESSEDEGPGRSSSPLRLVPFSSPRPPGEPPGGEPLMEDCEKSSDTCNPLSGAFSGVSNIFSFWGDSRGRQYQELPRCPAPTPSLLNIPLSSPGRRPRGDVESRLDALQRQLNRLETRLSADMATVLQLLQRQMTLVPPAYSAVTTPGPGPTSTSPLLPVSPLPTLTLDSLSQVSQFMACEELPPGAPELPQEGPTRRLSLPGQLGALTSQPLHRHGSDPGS
# Test: Human Ether-a-go-go-Related Gene (hERG) channel small molecule antagonists: fluorescence cell-based qHTS assay (AID 1671200);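 also: hERG-expressing U2OS cells given a thallium stimulus after FluxOR II dye loading; nearly all actives have a fitted effect of over 50% in size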
# Conditions: hERG-U2OS cells, FluxOR thallium flux fluorescence; series mostly up to 76.8 µM; activity change, negative = inhibition: at the top concentration
# How it was run: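 Read-out: thallium influx as a surrogate for potassium, tracked as fluorescence (480 nm ex/540 nm em) every second for 2 min after Stimulus Buffer addition in dye-loaded hERG-U2OS cells.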
row,Compound,"activity change, negative = inhibition"
1,Clc1ccc2c(c1)Nc1ccccc1S2,10.8% [at 35.3 µM]
2,CCCCN1C(=O)c2ccccc2C1=O,3.11%
3,Cc1ccc(Br)cc1,0.982%
4,C=COCCCCO,-0.193%
5,Cc1ccc(OC(=O)CC(C)C)cc1,3.9%
6,CC(C)(C)OC(=O)c1ccccc1C(=O)O,3.61%
7,CC(C)(C)c1ccc(N)cc1,0.418%
8,C[Si](C)(C)O[Si](O)(O)O,-2.19%
9,CC(C)CC(O)Cc1ccccc1 (configuration not stated),5.92%
10,CCCCNCC,-2.1%
11,CC(=O)Oc1ccc(C(C)=O)cc1,15.1%
12,COc1ccccc1N1CCN(CC(O)COc2cc(OC)c(OC)c(OC)c2)CC1 (configuration not stated),1.22% [at 35.3 µM]
13,COc1cc(C(=O)NC2CCCNC2)cc(OC)c1OC (configuration not stated),3.45% [at 35.3 µM]
14,CCC(C)(C)C,2.79%
15,CC12CCCC=C1C(=O)OC2=O (configuration not stated),-1.41%
16,CC/C=C/CCCCCCCCCCOC(C)=O,1.73%
17,CC(C)(C)C(=O)CC(=O)C(C)(C)C,2.72%
18,CCC(C)SSC(C)CC (configuration not stated),-1.63%
19,COC(=O)c1ccc(NC(C)=O)cc1OC,-2.27% [at 35.3 µM]

row,Compound,"activity change, negative = inhibition"
1,CCN(CC)CC,0.384%
2,N=C(N)N,0.0092% [at 35.3 µM]
3,O=Cc1ccccc1S(=O)(=O)O,-0.0443%
4,CC(CC(=O)Cl)CC(C)(C)C (configuration not stated),-1.94%
5,CCCCCCCCS(=O)(=O)O,0.153%
6,C/C=C(\C)C(=O)OC/C=C(\C)CCC=C(C)C,-12.9%
7,NNC(=O)OCc1ccccc1,3.33%
8,CC(C)=CCC/C(C)=C\C#N,13.5%
9,CC[N+](C)(CC)CC,-0.445%
10,O=C(O)Cc1c(Cl)ccc(Cl)c1Cl,0.648%
11,O=C(O)COc1ccc2ccccc2c1,1.55%
12,C=CCN(CC=C)CC=C,0.0474%
13,C=CCON/C(CCC)=C1\C(=O)CC(C)(C)C(C(=O)OC)=C1O,6.23%
14,CC(C)(C)C(=O)CCc1ccc(Cl)cc1,0.619%
15,COC(=O)c1c(C)cc(O)c(C)c1O,-0.235%
16,CCCCN(CCCC)CCCCCCN(CCCC)CCCC,-10.9%
17,O=C1Nc2ccccc2C1=O,1.75%
18,CCCCCC(=O)CC,0.966%

# Biological target: Cytochrome P450 3A4 (Homo sapiens) (UniProt P08684)
# Sequence (P08684 whole entry, looked up): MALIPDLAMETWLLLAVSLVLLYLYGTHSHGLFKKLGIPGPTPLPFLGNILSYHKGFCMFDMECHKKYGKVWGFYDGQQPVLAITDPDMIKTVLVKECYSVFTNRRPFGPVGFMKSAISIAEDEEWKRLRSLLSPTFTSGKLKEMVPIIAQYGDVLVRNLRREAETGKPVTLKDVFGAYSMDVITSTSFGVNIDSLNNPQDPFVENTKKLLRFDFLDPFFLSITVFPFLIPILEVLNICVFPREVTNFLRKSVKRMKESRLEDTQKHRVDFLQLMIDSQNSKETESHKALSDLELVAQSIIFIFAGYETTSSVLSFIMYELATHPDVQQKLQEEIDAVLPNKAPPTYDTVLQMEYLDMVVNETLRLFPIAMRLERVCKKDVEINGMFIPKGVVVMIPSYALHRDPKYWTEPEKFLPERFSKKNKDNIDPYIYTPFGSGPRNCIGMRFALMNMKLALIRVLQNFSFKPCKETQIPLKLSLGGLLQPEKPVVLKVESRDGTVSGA
# Test: Cytochrome P450 Family 3 Subfamily A Member 4 (CYP3A4) small molecule antagonists: luciferase reporter qHTS assay (AID 1671201); also: nearly all actives have a fitted effect of over 50% in size; also: potency is read from the fitted curve at half-maximal effect
# Conditions: P450-Glo CYP3A4 enzyme, luciferin luminescence, 1 h; series mostly up to 115 µM; activity change, negative = inhibition: at the top concentration
# How it was run: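 Luminescent readout (RLU) proportional to CYP3A4 activity, from luciferin generated off a proluciferin substrate. Enzyme–substrate mix plus compound 10 min at room temp, NADPH regeneration 1 h, detection reagent 20 min.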
Compound,"activity change, negative = inhibition",Potency
Clc1ccc2c(c1)Nc1ccccc1S2,-14.4% [at 52.9 µM],–
CCCCN1C(=O)c2ccccc2C1=O,90.6%,–
Cc1ccc(Br)cc1,4.78%,–
C=COCCCCO,-4.82%,–
Cc1ccc(OC(=O)CC(C)C)cc1,8.39%,–
CC(C)(C)OC(=O)c1ccccc1C(=O)O,-2.89%,–
CC(C)(C)c1ccc(N)cc1,–,28.3 µM (active)
C[Si](C)(C)O[Si](O)(O)O,18.7%,–
CC(C)CC(O)Cc1ccccc1 (configuration not stated),56%,–
CCCCNCC,-0.433%,–
CC(=O)Oc1ccc(C(C)=O)cc1,22.2%,–
COc1ccccc1N1CCN(CC(O)COc2cc(OC)c(OC)c(OC)c2)CC1 (configuration not stated),-12% [at 52.9 µM],–
COc1cc(C(=O)NC2CCCNC2)cc(OC)c1OC (configuration not stated),-13.1% [at 52.9 µM],–
CCC(C)(C)C,5.28%,–
CC12CCCC=C1C(=O)OC2=O (configuration not stated),1.47%,–
CC/C=C/CCCCCCCCCCOC(C)=O,8.98%,–
CC(C)(C)C(=O)CC(=O)C(C)(C)C,-19%,–
CCC(C)SSC(C)CC (configuration not stated),2.07%,–
COC(=O)c1ccc(NC(C)=O)cc1OC,9.83% [at 52.9 µM],–

Compound,"activity change, negative = inhibition",Potency
CCN(CC)CC,-15%,–
N=C(N)N,-2.08% [at 52.9 µM],–
O=Cc1ccccc1S(=O)(=O)O,14.1%,–
CC(CC(=O)Cl)CC(C)(C)C (configuration not stated),-7.53%,–
CCN1CCN(C(=O)N[C@@H](C(=O)N[C@@H]2C(=O)N3[C@@H]2SC(C)(C)[C@H]3C(=O)O)c2ccccc2)C(=O)C1=O,-5.66% [at 52.9 µM],–
CCCCCCCCS(=O)(=O)O,41.4%,–
C/C=C(\C)C(=O)OC/C=C(\C)CCC=C(C)C,11.4%,–
NNC(=O)OCc1ccccc1,-20.8%,–
CC(C)=CCC/C(C)=C\C#N,-1.06%,–
CC[N+](C)(CC)CC,8.59%,–
O=C(O)Cc1c(Cl)ccc(Cl)c1Cl,–,12.6 µM (active)
O=C(O)COc1ccc2ccccc2c1,5.88%,–
C=CCN(CC=C)CC=C,4.72%,–
C=CCON/C(CCC)=C1\C(=O)CC(C)(C)C(C(=O)OC)=C1O,–,35.2 µM (active)
CC(C)(C)C(=O)CCc1ccc(Cl)cc1,21.5%,–
CCCCN(CCCC)CCCCCCN(CCCC)CCCC,-13.2%,–
O=C1Nc2ccccc2C1=O,-6.34%,–
CCCCCC(=O)CC,6.76%,–
